Several values for one entry are separate records, joined by “and”; a condition that tells them apart may be missing. Identical values can stand only once. Inconclusive results are not listed. Some structures have more than one record in an assay (separate samples or runs), and their calls can disagree. Activity calls are given as the source filed them. Unless noted, calls follow the shape of the dose curve; as a rule, active = well fitted curve in the direction sought with a large enough effect; inconclusive = small, poorly fitted or top-dose-only effect, or another doubt; inactive = no such curve, though single readings can be large; an effect the other way counts as inactive or inconclusive.
Tests used:
[1] = AP1 Signaling Pathway (AID 357; active = well fitted curve in either direction with a large enough effect, not every such curve was filed as active; also: % is scaled to controls: 0 for no effect and ±100 for the full control effect); conditions: ME-180 AP-1-bla reporter, EGF-induced, beta-lactamase ratio, 5 h; at 17.2 µM (top of the series)
Procedure, shortened: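 AP-1-bla ME-180 cells with beta-lactamase reporter under AP-1 response element, stimulated with EC50 EGF; compounds titrated, 5 hours at 37 degrees Celsius. CCF4 read at 460/530 nm ratio; positive and negative modulators judged by AC50.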

[2] = target: Cytochrome P450 1A2 (Homo sapiens) (UniProt P05177); assay: p450-cyp1a2 (AID 410; calls by dose curve; also: potency is read from the fitted curve at half-maximal effect)
Sequence of Cytochrome P450 1A2 (Homo sapiens) (P05177 whole entry, looked up): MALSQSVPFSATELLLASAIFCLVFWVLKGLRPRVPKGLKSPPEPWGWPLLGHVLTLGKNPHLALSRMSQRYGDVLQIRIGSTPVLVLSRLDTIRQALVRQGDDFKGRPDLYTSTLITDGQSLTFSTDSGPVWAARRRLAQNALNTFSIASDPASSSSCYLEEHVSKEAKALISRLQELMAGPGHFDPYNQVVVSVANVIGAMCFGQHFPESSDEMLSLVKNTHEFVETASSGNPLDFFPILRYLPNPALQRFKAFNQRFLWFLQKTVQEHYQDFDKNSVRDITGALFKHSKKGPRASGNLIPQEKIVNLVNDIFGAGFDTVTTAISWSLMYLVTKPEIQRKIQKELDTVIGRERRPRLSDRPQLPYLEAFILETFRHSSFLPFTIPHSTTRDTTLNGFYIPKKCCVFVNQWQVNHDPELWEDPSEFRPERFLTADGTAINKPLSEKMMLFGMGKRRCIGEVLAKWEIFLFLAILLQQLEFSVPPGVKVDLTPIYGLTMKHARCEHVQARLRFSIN
Procedure, shortened: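 O-Demethylation of luciferin 6' methyl ether by human CYP1A2 is monitored as luciferase luminescence. Substrate sits at Km (100uM); enzyme is 20nM. Values are scaled to 57 uM furafylline as maximal inhibition.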

[3] = NFAT Signaling Pathway (AID 444; active = well fitted curve in either direction with a large enough effect, not every such curve was filed as active;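 also: carbachol stimulus at about its EC50 of 1 µM final; % is scaled to controls: 0 for no effect and ±100 for the full control effect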); conditions: Jurkat NFAT-bla M1, carbachol, beta-lactamase ratio, 5 h; at 17.2 µM (top of the series)
Procedure, shortened: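 Jurkat cells with NFAT-driven β-lactamase reporter and co-expressed M1 receptor, stimulated with carbachol (final 1 uM, ~EC50), compound titration, 5 h at 37 °C. CCF4 loaded 1 h at RT; 460/530 nm ratio gave %activity and AC50.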

[4] = Stat Signaling Pathway (AID 446; active = well fitted curve in either direction with a large enough effect, not every such curve was filed as active;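 also: ME-180 cervical cancer cells given 40 pM IL-6 alongside compound; SIE-controlled beta-lactamase reporter measured as 460/530 nm FRET emission ratio; % is scaled to controls: 0 for no effect and ±100 for the full control effect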); conditions: ME-180 (cervical carcinoma) SIE beta-lactamase reporter, IL-6 stimulated, 5 h; at 17.2 µM (top of the series)
Procedure, shortened: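 Emission at 460 and 530 nm (excitation 405 nm) reports SIE-controlled beta-lactamase in ME-180 cells. Cells received compound with 40 pM IL-6 for 5 hrs at 37 C; data scaled between 300 pM IL-6 and 125 nM JAK-inhibitor controls.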

[5] = target: Glucocorticoid receptor (Homo sapiens) (UniProt P04150); assay: GR-EFC Redistribution (AID 451; calls by dose curve; also: potency is read from the fitted curve at half-maximal effect); conditions: CHO-K1 GR-EFC translocation, beta-gal luminescence, 2 h
Sequence of Glucocorticoid receptor (Homo sapiens) (P04150 whole entry, looked up, the tested form may be a part): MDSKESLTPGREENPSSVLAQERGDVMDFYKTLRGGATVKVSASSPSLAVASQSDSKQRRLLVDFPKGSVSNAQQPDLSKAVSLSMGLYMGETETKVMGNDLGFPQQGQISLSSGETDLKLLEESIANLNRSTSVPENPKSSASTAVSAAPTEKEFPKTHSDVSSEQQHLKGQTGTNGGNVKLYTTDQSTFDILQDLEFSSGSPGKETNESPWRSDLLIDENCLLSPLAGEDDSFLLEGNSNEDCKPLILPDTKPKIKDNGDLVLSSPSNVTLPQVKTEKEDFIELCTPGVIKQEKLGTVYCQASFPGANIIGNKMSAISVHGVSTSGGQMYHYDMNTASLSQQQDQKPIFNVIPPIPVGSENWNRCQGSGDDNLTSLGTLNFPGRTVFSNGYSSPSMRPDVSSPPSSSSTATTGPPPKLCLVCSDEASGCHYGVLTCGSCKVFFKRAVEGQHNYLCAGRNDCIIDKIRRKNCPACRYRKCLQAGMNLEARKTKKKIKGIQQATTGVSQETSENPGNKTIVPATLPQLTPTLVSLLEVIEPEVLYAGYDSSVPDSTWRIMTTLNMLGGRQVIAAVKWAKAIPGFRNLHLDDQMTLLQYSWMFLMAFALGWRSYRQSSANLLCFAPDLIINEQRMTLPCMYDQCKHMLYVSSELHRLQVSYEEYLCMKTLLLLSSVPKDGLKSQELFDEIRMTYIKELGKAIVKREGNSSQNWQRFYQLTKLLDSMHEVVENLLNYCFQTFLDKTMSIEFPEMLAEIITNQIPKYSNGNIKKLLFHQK
Procedure, shortened: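 CHO-K1 cells expressing nuclear EA and GR-ED fragments of b-gal; compounds titrated up to 46 uM final, 2 h at 37 C. GR nuclear translocation read as complemented b-gal luminescence after 1 h RT detection.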

[6] = target: Cytochrome P450 2C9 (Homo sapiens) (UniProt P11712); assay: qHTS Assay for Inhibitors and Substrates of Cytochrome P450 2C9 (AID 883); also: % is scaled to controls: 0 for no effect and ±100 for the full control effect; nearly all actives have a fitted effect of over 60% in size
Sequence of Cytochrome P450 2C9 (Homo sapiens) (P11712 whole entry, looked up): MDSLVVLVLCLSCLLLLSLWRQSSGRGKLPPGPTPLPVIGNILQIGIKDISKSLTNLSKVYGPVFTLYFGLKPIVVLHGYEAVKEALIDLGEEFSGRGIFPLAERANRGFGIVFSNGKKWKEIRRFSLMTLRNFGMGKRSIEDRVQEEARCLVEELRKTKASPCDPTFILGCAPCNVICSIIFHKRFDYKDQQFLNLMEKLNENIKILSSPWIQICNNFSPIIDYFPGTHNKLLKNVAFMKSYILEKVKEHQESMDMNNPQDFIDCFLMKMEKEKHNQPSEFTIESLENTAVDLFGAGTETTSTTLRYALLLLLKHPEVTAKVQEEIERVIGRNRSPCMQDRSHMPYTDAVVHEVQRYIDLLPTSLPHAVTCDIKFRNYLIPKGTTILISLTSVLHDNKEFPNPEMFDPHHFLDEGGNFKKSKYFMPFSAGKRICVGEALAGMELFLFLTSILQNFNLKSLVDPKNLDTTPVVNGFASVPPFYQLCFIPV
Procedure, shortened: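 Signal: luciferase luminescence reporting luciferin produced by CYP2C9. Conditions: 10nM enzyme, Luciferin-H 100uM at KM, 25mM KPO4, 37C, 60 min NADPH-driven reaction. Reference: 57uM sulphaphenazole as 100% inhibition.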

[7] = target: Cytochrome P450 3A4 (Homo sapiens) (UniProt P08684); assay: qHTS Assay for Inhibitors and Substrates of Cytochrome P450 3A4 (AID 884); also: potency is read from the fitted curve at half-maximal effect; nearly all actives have a fitted effect of over 50% in size
Sequence of Cytochrome P450 3A4 (Homo sapiens) (P08684 whole entry, looked up): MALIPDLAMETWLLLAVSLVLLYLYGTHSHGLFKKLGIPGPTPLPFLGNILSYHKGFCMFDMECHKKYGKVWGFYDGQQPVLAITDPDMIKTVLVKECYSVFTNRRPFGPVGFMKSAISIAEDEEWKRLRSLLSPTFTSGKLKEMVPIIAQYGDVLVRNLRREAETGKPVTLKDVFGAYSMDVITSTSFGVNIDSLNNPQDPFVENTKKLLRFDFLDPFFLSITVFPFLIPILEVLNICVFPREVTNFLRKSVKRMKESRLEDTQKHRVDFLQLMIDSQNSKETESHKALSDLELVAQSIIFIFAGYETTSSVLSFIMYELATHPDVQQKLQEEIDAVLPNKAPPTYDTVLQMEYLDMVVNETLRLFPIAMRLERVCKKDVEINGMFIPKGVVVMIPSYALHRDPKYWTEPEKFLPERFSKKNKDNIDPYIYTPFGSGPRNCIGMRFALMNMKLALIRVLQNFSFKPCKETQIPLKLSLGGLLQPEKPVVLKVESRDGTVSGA
Procedure, shortened: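 Luminescent readout of luciferin produced by CYP3A4 (20 nM) dealkylation of Luciferin-PPXE, 25 uM (its KM). NADPH-driven reaction ran 60 min at RT after 10 min compound preincubation; data scaled to 57 uM ketoconazole as 100% inhibition.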

[8] = target: Cytochrome P450 3A4 (Homo sapiens) (UniProt P08684); assay: qHTS Assay for Activators of Cytochrome P450 3A4 (AID 885); also: nearly all actives have a fitted effect of over 65% in size
Procedure, shortened: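 Activators are scored by enhanced luminescence from CYP3A4 conversion of luciferin-PPXE (25uM, equal to KM) to luciferin, after 60 min at RT with an NADPH-regenerating system.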

[9] = target: Cytochrome P450 2D6 (Homo sapiens) (UniProt P10635); assay: qHTS Assay for Inhibitors and Substrates of Cytochrome P450 2D6 (AID 891);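 also: luciferin methyl ether substrate demethylated by CYP2D6 with NADPH regeneration; % is scaled to controls: 0 for no effect and ±100 for the full control effect; nearly all actives have a fitted effect of over 60% in size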
Sequence of Cytochrome P450 2D6 (Homo sapiens) (P10635 whole entry, looked up): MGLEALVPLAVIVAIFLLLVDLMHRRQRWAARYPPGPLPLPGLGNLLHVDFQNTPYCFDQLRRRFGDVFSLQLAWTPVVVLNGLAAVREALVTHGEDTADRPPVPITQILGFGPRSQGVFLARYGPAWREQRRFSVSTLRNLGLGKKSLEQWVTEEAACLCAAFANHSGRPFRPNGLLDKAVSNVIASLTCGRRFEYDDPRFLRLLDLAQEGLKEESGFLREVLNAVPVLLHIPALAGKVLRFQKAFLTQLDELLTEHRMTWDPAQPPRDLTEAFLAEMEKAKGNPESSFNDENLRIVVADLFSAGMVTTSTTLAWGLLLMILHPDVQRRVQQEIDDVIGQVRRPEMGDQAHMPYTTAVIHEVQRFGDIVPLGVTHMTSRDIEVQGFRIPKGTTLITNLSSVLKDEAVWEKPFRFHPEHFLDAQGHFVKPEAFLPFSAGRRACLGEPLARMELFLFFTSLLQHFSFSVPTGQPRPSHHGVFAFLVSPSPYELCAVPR
Procedure, shortened: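 Luminescent read-out of luciferin formed by 5 nM human CYP2D6 demethylating 30 uM Luciferin-ME EGE (Km level) over 60 min at room temperature after NADPH regeneration addition. Data normalized to full inhibition by 1.43 uM quinidine.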

[10] = target: Cytochrome P450 2C19 (Homo sapiens) (UniProt P33261); assay: qHTS Assay for Inhibitors and Substrates of Cytochrome P450 2C19 (AID 899); also: nearly all actives have a fitted effect of over 60% in size; also: potency is read from the fitted curve at half-maximal effect
Sequence of Cytochrome P450 2C19 (Homo sapiens) (P33261 whole entry, looked up): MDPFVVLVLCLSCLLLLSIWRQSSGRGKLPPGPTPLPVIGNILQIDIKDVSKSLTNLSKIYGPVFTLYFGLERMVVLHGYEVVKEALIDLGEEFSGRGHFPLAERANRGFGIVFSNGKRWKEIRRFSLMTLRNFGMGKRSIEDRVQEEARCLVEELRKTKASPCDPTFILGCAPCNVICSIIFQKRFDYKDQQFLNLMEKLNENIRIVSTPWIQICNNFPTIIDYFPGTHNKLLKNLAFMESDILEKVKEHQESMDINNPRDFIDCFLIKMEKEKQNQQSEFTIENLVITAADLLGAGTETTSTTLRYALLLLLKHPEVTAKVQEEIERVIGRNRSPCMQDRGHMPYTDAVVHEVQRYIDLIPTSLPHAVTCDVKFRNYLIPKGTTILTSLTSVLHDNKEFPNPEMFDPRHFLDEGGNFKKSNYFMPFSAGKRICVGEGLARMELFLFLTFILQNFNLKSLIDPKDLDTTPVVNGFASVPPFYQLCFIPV
Procedure, shortened: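 Signal comes from luciferase acting on luciferin released by CYP2C19-mediated hydroxylation of Luciferin-H EGE, 10uM (KM). Assay mix: 5nM enzyme, 50mM KPO4; 60 min at 37C with NADPH regeneration. Data normalized against 57uM ketoconazole.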

[11] = qHTS Assay for Lipid Storage Modulators (AID 1519; calls by dose curve); conditions: Drosophila S3 cells, BODIPY lipid droplet/cell ratio, laser cytometry, cells loaded with oleic acid
Procedure, shortened: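 Cells seeded at 5,000 per well were treated with compounds over a concentration series and loaded with oleic acid (400 uM, as added). Lipid droplet fluorescence (488 nm excitation, 500-530 nm channel) was read by laser-scanning cytometry and normalized to 20 uM Triacsin C.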

[12] = target: Ubiquitin carboxyl-terminal hydrolase 1 (Homo sapiens) (UniProt O94782); assay: Inhibitors of USP1/UAF1: Pilot qHTS (AID 504865); also: potency is read from the fitted curve at half-maximal effect; nearly all actives have a fitted effect of over 35% in size
Sequence of Ubiquitin carboxyl-terminal hydrolase 1 (Homo sapiens) (O94782 whole entry, looked up): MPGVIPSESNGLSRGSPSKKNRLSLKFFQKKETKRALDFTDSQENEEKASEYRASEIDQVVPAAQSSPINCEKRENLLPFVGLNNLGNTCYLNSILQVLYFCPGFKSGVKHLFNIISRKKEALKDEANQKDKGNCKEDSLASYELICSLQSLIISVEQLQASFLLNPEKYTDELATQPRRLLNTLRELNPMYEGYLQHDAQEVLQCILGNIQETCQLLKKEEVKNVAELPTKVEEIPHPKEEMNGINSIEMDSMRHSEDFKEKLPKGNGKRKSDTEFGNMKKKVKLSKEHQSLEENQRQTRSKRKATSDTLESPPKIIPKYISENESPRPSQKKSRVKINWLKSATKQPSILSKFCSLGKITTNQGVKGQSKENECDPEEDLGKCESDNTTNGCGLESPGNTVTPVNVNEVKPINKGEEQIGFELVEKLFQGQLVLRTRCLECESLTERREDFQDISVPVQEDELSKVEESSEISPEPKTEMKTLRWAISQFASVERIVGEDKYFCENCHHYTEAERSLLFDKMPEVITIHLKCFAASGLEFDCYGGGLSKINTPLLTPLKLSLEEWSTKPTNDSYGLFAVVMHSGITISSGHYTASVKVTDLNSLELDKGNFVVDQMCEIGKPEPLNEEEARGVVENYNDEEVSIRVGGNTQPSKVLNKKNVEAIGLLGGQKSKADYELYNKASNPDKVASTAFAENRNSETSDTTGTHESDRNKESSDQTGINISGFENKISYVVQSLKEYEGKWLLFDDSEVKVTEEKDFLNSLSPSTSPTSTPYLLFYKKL
Procedure, shortened: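 USP1/UAF1 complex (1nM) preincubated with compound 15 min at room temperature, then Ub-Rho substrate (150nM final) added. Fluorescence read kinetically at 480/540 nm, 6 reads every 60 seconds. Buffer: 50mM HEPES pH 7.8, 0.5mM EDTA, 0.1 mg/ml BSA, 1mM TCEP, 0.01% Tween-20.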

[13] = target: DNA dC->dU-editing enzyme APOBEC-3G (Homo sapiens) (UniProt Q9HC16); assay: qHTS for inhibitors of Vif-A3G interactions: Validation (AID 588379); also: 0% is about no effect
Sequence of DNA dC->dU-editing enzyme APOBEC-3G (Homo sapiens) (Q9HC16 whole entry, looked up): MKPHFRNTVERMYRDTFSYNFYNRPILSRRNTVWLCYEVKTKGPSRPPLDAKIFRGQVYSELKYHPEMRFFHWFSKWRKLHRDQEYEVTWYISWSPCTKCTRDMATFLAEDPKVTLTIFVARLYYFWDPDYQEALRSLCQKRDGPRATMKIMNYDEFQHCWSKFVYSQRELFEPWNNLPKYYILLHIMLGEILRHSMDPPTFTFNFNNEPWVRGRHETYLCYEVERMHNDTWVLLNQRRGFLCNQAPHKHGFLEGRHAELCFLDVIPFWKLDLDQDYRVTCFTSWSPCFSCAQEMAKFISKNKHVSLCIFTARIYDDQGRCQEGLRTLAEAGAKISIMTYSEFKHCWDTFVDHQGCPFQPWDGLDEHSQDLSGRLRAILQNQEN
Procedure, shortened: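 Yellow fluorescence (Ex 488, Em 500-530) of Vif-coexpressing HeLa A3G-eYFP cells, scanned by Acumen cytometer, reports blocked A3G degradation. Cells plated at 700/well overnight at 37 deg C before compound addition, then a further overnight compound incubation at 37 deg C.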

[14] = Confirmatory screen GU Rhodamine qHTS for Zika virus inhibitors qHTS (AID 1347157); also: potency is read from the fitted curve at half-maximal effect; nearly all actives have a fitted effect of over 70% in size
Procedure, shortened: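 Buffer 10 mM Tris-HCl pH 8.0, 0.01% Tween 20. Unlinked protease 25 nM; compound preincubation 15 min, RT, protected from light. Substrate Rhod110, 1.5 microM; ~15% conversion in 15 min.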

[15] = ZIKV-mCherry secondary qHTS for Zika virus inhibitors (AID 1347158); also: top concentration of the series differs between compounds
Procedure, shortened: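 Compounds were tested in Vero monkey kidney cells infected with recombinant mCherry-expressing Zika virus at MOI 1 for 48-72 h at 37 °C. Fixed cells were nuclear-stained and imaged, and infection rate was taken as the fraction of mCherry-positive cells.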

[16] = Confirmatory screen NINDS Rhodamine qHTS for Zika virus inhibitors (AID 1347161); also: potency is read from the fitted curve at half-maximal effect; nearly all actives have a fitted effect of over 60% in size
Procedure, shortened: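 Purified NS2B-NS3 protease with the NS2B hydrophilic domain joined by a flexible linker (25 nM) in 10 mM Tris-HCl pH 8.0, 0.01% Tween 20, preincubated 15 min at RT with compound; Rhodamine110 peptide substrate 1.5 µM; fluorescence change over 15 min; 4-parameter Hill fit.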

[17] = system: Zika virus NS2B-NS3 protease (linked); assay: 384 well plate NINDS AMC confirmatory qHTS for Zika virus inhibitors (AID 1347163); also: potency is read from the fitted curve at half-maximal effect; nearly all actives have a fitted effect of over 50% in size
Procedure, shortened: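 Fluorescence at 355/460 nm was read after 25 minutes of cleavage of 30 microM Ac-VKTGKR-AMC at room temperature, in the dark. Before substrate addition, compounds (up to 1 mM final) sat ~15 minutes with 5, 30 or 60 nM linked protease. Signals were normalized to no-enzyme and no-inhibitor wells.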

[18] = system: Zika virus NS2B-NS3 protease (linked construct); assay: 384 well plate NINDS Rhodamine confirmatory qHTS for Zika virus inhibitors (AID 1347164);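 also: fluorescence from protease cleavage of Ac-LKRR-rhodamine 110 substrate; nearly all actives have a fitted effect of over 65% in size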; also: potency is read from the fitted curve at half-maximal effect;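 as to activity change, negative = inhibition: top concentration of the series differs between compounds; plate controls were no-inhibitor control for no effect and no-enzyme control for full effect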
Procedure, shortened: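 Linked protease at a final 5 nM, 30 nM or 60 nM was preincubated ~15 min with compounds, then given 10 microM Ac-LKRR-Rhodamine 110. Fluorescence (ex 485/em 538 nm) after 25 min in the dark at room temperature.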

[19] = Tertiary RLuc qRT-PCR qHTS assay for Zika virus inhibitors (AID 1347169); also: top concentration of the series differs between compounds; % is scaled to controls: 0 for no effect and ±100 for the full control effect; nearly all actives have a fitted effect of over 55% in size
Procedure, shortened: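 Vero cells (1,000 per well) plated overnight at 37 degrees C, treated with compound in DMSO, then infected with recombinant ZIKV-RLuc (Cambodian) at MOI 1-2 for 48-72 hrs. Live-cell Renilla luciferase substrate added; luminescence read after 1-1.5 hrs.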

[20] = Confirmatory qHTS for small molecule stabilizers of the endoplasmic reticulum resident proteome: Secreted ER Calcium Modulated Protein (SERCaMP) assay (AID 1508628); also: potency is read from the fitted curve at half-maximal effect; nearly all actives have a fitted effect of over 40% in size
Procedure, shortened: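 Reporter secretion upon ER calcium depletion (100 nM thapsigargin, 4 h, 37C) is measured as medium luminescence with coelenterazine, after 16 h compound pretreatment of SH-SY5Y-GLuc-SERCaMP cells; primary at three concentrations up to 38.3 uM, follow-up at 11 (up to 76.6 uM).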

[21] = Primary qHTS for small molecule stabilizers of the endoplasmic reticulum resident proteome: Secreted ER Calcium Modulated Protein (SERCaMP) assay (AID 1508630); also: % is scaled to controls: 0 for no effect and ±100 for the full control effect
Procedure, shortened: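 The SH-SY5Y reporter protocol was run at 3 concentrations up to 38.3 uM (primary) or 11 concentrations (follow-up): 16 h compound, 100 nM thapsigargin for 4 h, then extracellular luciferase luminescence.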

[22] = Confirmation and Secondary Assay for Modulators of Hemoglobin Beta Chain Splicing at IVS2 654 locus (AID 910);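 also: HeLa cells stably carrying EGFP split by mutant beta-globin IVS2-654 intron; % of control where 0% means no effect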
Procedure, shortened: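 HeLa cells stably expressing EGFP interrupted by β-globin IVS2-654 intron, seeded overnight in Opti-MEM/2% FCS, then treated 2 days at 37 °C. Restored splicing read as total peak GFP intensity per well by laser scanning cytometry (488 nm excitation, 500–520 nm emission); 500 nM antisense PNA as control.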

[23] = Confirmation and Secondary Assay for Modulators of Hemoglobin Beta Chain Splicing at IVS2 705 locus (AID 930);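 also: HeLa cells stably expressing the EGFP-705 splicing reporter; GFP fluorescence per well restored by corrected splicing of the IVS2-705 intron in EGFP; % of control where 0% means no effect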
Procedure, shortened: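 Secondary splice-site specificity test uses HeLa expressing CMV-driven EGFP interrupted by IVS2-705; cells were treated 2 days at 37C with 500 nM antisense PNA as positive control.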

[24] = measured here: cell count channel max response
[25] = measured here: lipid channel max response

## COc1cc(-c2ccc(N=Nc3ccc4c(S(=O)(=O)O)cc(S(=O)(=O)O)c(N)c4c3O)c(OC)c2)ccc1N=Nc1ccc2c(S(=O)(=O)O)cc(S(=O)(=O)O)c(N)c2c1O
[1]
  activity change, negative = inhibition: 15% (inactive)
[2]
  Potency: 12.6 µM (active) and 20 µM (active)
[3]
  activity change, negative = inhibition: 0.00688% (inactive)
[4]
  activity, negative = inhibition: -15.7% (inactive)
[5]
  Potency: > 20.6 µM (inactive) and > 46 µM (inactive)
[6]
  Potency: inactive
[7]
  Potency: 15.8 µM (active)
[8]
  Potency: inactive
[9]
  Potency: inactive
[10]
  Potency: 3.98 µM (active) and inactive
[11]; at 25.7 µM (top of the series)
  activity change, negative = inhibition: 3.4% (inactive)
[11]; [24]
  max response: 1.95%
[11]; [25]
  max response: 8.3%
[12]
  Potency: 17.8 µM (active) and 8.91 µM (active)
[13]
  Potency: inactive
[14]
  Potency: 2.82 µM (active)
[15]
  Potency: inactive
[16]
  Potency: 2 µM (active)
[17]
  Potency: 7.08 µM (active)
[18]
  Potency: inactive
[19]
  Potency: inactive
[20]
  Potency: 28.2 µM (active)
[21]
  activity change, negative = inhibition: -28.6% [at 7.35 µM] (inactive)

## CC(C)(C)c1ccc(S(=O)(=O)Nc2ccc(O)c(Sc3nc4ccccc4s3)c2)cc1
[14]
  Potency: 35.5 µM (active)
[16]
  Potency: 28.2 µM (active)
[18]
  Potency: 100 µM (active)

## CC(=O)Nc1ccc(S(=O)(=O)O)c2cc(S(=O)(=O)O)c(N=Nc3ccc(N=Nc4ccc(S(=O)(=O)O)cc4)c4ccc(S(=O)(=O)O)cc34)c(O)c12
[14]
  Potency: 6.31 µM (active)
[16]
  Potency: 2.51 µM (active)
[17]
  Potency: 22.4 µM (active)
[18]
  Potency: 3.98 µM (active)
[19]
  Potency: inactive

## Cc1c(C2(c3cc(C(C)C)c(O)c(Br)c3C)OS(=O)(=O)c3ccccc32)cc(C(C)C)c(O)c1Br
[14]
  Potency: 5.01 µM (active)
[15]
  Potency: inactive
[16]
  Potency: 5.62 µM (active)
[17]
  Potency: 126 µM (active)
[18]
  Potency: 17.8 µM (active)

## CC(C)c1ccc(NC(=O)c2ccc3c(O)c(S(=O)(=O)c4ccccc4)c(=O)[nH]c3c2)cc1
[14]
  Potency: 17.8 µM (active)
[15]
  Potency: inactive
[16]
  Potency: 3.98 µM (active)
[17]
  Potency: 282 µM (active)
[18]
  Potency: 28.2 µM (active)

## O=C(OC1Cc2c(O)cc(O)cc2OC1c1cc(O)c(=O)c2c(O)c(O)cc(C3Oc4cc(O)cc(O)c4CC3OC(=O)c3cc(O)c(O)c(O)c3)c2c1)c1cc(O)c(O)c(O)c1 (configuration not stated)
[11]; at 57.5 µM (top of the series)
  activity change, negative = inhibition: 15% (inactive)
[11]; [24]
  max response: -10.5%
[11]; [25]
  max response: 7.68%
[14]
  Potency: 5.01 µM (active)
[15]
  Potency: inactive
[16]
  Potency: 11.2 µM (active)
[17]
  Potency: 2.24 µM (active)
[18]
  Potency: inactive

## Cc1ccc(NC(=O)c2ccc3c(O)c(S(=O)(=O)c4ccccc4)c(=O)[nH]c3c2)cc1Cl
[14]
  Potency: 8.91 µM (active)
[15]
  Potency: inactive
[16]
  Potency: 6.31 µM (active)
[17]
  Potency: 282 µM (active)
[18]
  Potency: 44.7 µM (active)
[19]
  Potency: inactive

## O=C(O[C@@H]1Cc2c(O)cc(O)cc2OC1c1ccc(O)c(O)c1)c1cc(O)c(O)c(O)c1 (some centres not stated)
[8]
  Potency: inactive
[22]
  outcome: inactive
[23]
  outcome: inactive
[11]; at 57.5 µM (top of the series)
  activity change, negative = inhibition: 6.43% (inactive)
[11]; [24]
  max response: -10%
[11]; [25]
  max response: -4.33%
[14]
  Potency: 35.5 µM (active)
[15]
  Potency: inactive
[16]
  Potency: 14.1 µM (active)
[17]
  Potency: 25.1 µM (active)
[18]
  Potency: 0.708 µM (active)
[19]
  Potency: inactive

Reference: PubChem BioAssay (NCATS)
